This note sets out measurements from PubChem BioAssay AID1345085 (National Center for Advancing Translational Sciences (NCATS), 2018).

Each structure is given as a SMILES string. Inconclusive results are not listed. Unmarked numbers belong to inactive results. The source made the active and inactive calls. Calls come from the whole dose curve; as a rule, active = well fitted cell-killing curve with a large enough effect; inconclusive = small, poorly fitted or top-dose-only effect, or effect the other way; inactive = no such curve, though single readings can be large or run the other way.
% is set by controls: 0 for no effect and ±100 for the full control effect; potency is the fitted concentration of half-maximal effect.

The test concerns SW626. As to the kind of experiment: Confirmatory qHTS for gynecologic anti-cancer compounds from libraries of approved drugs and bioactive compounds. Note: nearly all actives have a fitted effect of over 55% in size. Particulars: gynecologic cancer cell panel viability, ATPlite luminescence, 48 h; series mostly up to 57.6 µM; activity change, negative = viability loss: at the top concentration. An excerpt:
National Center for Advancing Translational Sciences [NCATS] Assay Overview: Chemotherapeutic drug responses vary from cancer to cancer and from patient to patient. These variations could be caused by a number of factors including patient genomic background, tumor mutations, tumor heterogeneity, and aspects of drug treatment. Chemotherapeutic drug resistance is also a common issue and can lead to ineffective treatment and patient death. Here we have profiled the cell killing effects of thousands of compounds to characterize the responses in three gynecological cancers, identify cancer-selective compounds, and understand the diversity of responses to these compounds from pan-cancer suppressors to single cell line selective compounds. In this assay, we screened a 7,914 compound drug library that included approved drug and bioactive compounds in six ovarian, three cervical, and two placental cancer cell lines using the ATPlite assay for cell viability. ATPlite is a luminescence based assay reliant on the conversion of a luciferase substrate to light in the presence of ATP. As a cytotoxic compound will suppress growth and decrease the number of cells, the concentration of ATP will decrease, and less light signal will be detected in the well. Hits were selected from the primary screen for follow-up confirmation. For the confirmation screens, the ovarian cancer cell lines included CAOV-3, SK-OV-3, SW 626, ES-2, PA-1, and TOV-21G. The cervical cancer cell lines included HeLa, Ca Ski, and C-33 A. The placental cancer cell lines included JEG-3 and JAR. HEK 293T cells were used as the control cell line to determine the selectivity index. The ATPlite assay was used to determine the IC50 values.
Assay Protocol Summary: 1,000 cells in 4 uL of media were dispensed into white, solid bottom 1536-well plates using a Multidrop Combi (Thermo Scientific). The Assay plates were incubated for 16 hours at 37 C with 5% CO2 in assay plates, followed by the addition of 23 nL of DMSO or drug dissolved in DMSO. . Each compound was assayed in 11 concentrations (1:3 dilution) from 57.5 uM to 0.977 nM, using the automated Wako 1536 Pin Tool workstation and incubated at 37 C with 5% CO2 48 hours. 4 uL of ATPlite, the ATP monitoring reagent, was then added to the each well of the assay plates using the Multidrop Combi reagent dispenser followed by incubation for 15 minutes at room temperature. The resulting luminescence was measured using the ViewLux plate reader.
A general note: In qHTS, concentration-response curves come from the screen itself.
As for `OCc1ccc(-c2ccc(-c3ccc(CO)s3)o2)s1`, the Potency is 10.6 µM (active). For `Cc1nc(NC(=O)N2CCCC2C(N)=O)sc1-c1csc(C(C)(C)C)n1` (stereo not given), the “activity change, negative = viability loss” value is -10.7%. In the case of `Cc1cc(Nc2cc(N3CCN(C)CC3)nc(/C=C/c3ccccc3)n2)n[nH]1`, the Potency was 21.7 µM (active). Still for that read-out and setting: in the case of `COc1cc2c(NC3CCN(C(C)C)CC3)nc(C3CCCCC3)nc2cc1OCCCN1CCCC1` it was 10.9 µM (active).

As for `O=c1c2ccccc2nc2n1CCc1c-2[nH]c2ccccc12`, the “activity change, negative = viability loss” value was -13.4%. Same read-out and setting: then `Nc1ncnc2c1ncn2[C@@H]1O[C@H](CO)C[C@H]1O`, with -5.75%. With `CN(C)CCC(CSc1ccccc1)Nc1ccc(S(=O)(=O)NC(=O)c2ccc(N3CCN(Cc4ccccc4-c4ccc(Cl)cc4)CC3)cc2)cc1[N+](=O)[O-]` (stereo not given), the Potency is 7.69 µM (active). `CN(C)/N=N/c1nc[nH]c1C(N)=O`: the “activity change, negative = viability loss” value was 7.16%. In the case of `CN1C2CCC1CC(OC(=O)[C@H](CO)c1ccccc1)C2` (stereo not given in full), the “activity change, negative = viability loss” value is -16.8%. For the compound `NS(=O)(=O)c1ccc(Nc2nc(OCC3CCCCC3)c3[nH]cnc3n2)cc1`, the “activity change, negative = viability loss” value was -23.4%. On to `Cc1cnc(Nc2ccc(CN3CCOCC3)cc2)nc1Nc1cccc(S(=O)(=O)NC(C)(C)C)c1`, for which the Potency is 15.3 µM (active). Regarding `CC(C)(C(=O)NCC(F)(F)C(F)(F)F)C(=O)NC1C(=O)Nc2ccccc2-c2ccccc21` (stereo not given), the “activity change, negative = viability loss” value was -11%. On the same count and under the same terms, then `CN(C)C(CCOc1cccc2ccccc12)c1ccccc1` (stereo not given), with -9.38%; and `COc1ccc(CCC(=O)c2c(O)cc(O[C@@H]3O[C@H](CO)[C@@H](O)[C@H](O)[C@H]3O[C@@H]3O[C@@H](C)[C@H](O)[C@@H](O)[C@H]3O)cc2O)cc1O`, with 3.71%. For `Cc1ccc(C(=O)N(CCCN)C(c2oc3cc(Cl)ccc3c(=O)c2Cc2ccccc2)C(C)C)cc1` (stereo not given), the Potency was 24.3 µM (active). On to `CN[C@@H](C)C(=O)N[C@H]1CN(C(=O)CC(C)C)CC[C@H]2CC[C@@H](C(=O)NC(c3ccccc3)c3ccccc3)N2C1=O`, for which the “activity change, negative = viability loss” value was -11.7%. Regarding `CCC1C(=O)N(C)c2cnc(Nc3ccc(C(=O)NC4CCN(C)CC4)cc3OC)nc2N1C1CCCC1` (stereo not given), the Potency was 2.43 µM (active). As for `CC(Oc1ccc2[nH]nc(/C=C/c3cnn(CCO)c3)c2c1)c1c(Cl)cncc1Cl` (stereo not given), the “activity change, negative = viability loss” value is 10.8%. Still for that read-out and setting: then `Cc1ccc(C(N)=O)cc1Nc1nccc(-c2cn(C(C)C)c3cnccc23)n1`, with 8.56%; and `CC(C)CC(=O)Nc1n[nH]c2c1CN(C(=O)C1CCN(C)CC1)C2(C)C`, with 10.2%. As to `Cc1cc(Nc2nc(N[C@@H](C)c3ccc(F)cc3)c(C#N)cc2F)n[nH]1`, the Potency was 5.44 µM (active). Still for that read-out and setting: in the case of `Cn1cnc2c(F)c(Nc3ccc(Br)cc3Cl)c(C(=O)NOCCO)cc21` it was 2.73 µM (active); in that of `COC(C)(C)CCn1nc(Nc2c(C)cccc2C)c2cnc(Nc3ccc(OCCN4CCCC4)c(F)c3)nc21`, 19.3 µM (active). Same read-out and setting: then `Cc1cnc(Nc2ccc(OCCN3CCCC3)cc2)nc1Nc1cccc(S(=O)(=O)NC(C)(C)C)c1`, with 19.3 µM (active). Still for that read-out and setting: in the case of `C=CC(=O)Nc1cccc(Oc2nc(Nc3ccc(N4CCN(C)CC4)cc3)ncc2Cl)c1` it was 24.3 µM (active); in that of `COc1cc(-c2nn(C3CCC(N4CCN(C(C)=O)CC4)CC3)c3ncnc(N)c23)ccc1NC(=O)c1cc2ccccc2n1C` (stereo not given), 27.3 µM (active). In the case of `CN1CCN(c2ccc(OC(F)(F)F)c(Nc3ncc4c(n3)-c3c(c(C(N)=O)nn3CCO)CC4)c2)CC1`, the “activity change, negative = viability loss” value was 3.2%.

Regarding `OCCNC1CCCc2c1[nH]c1ccc(-c3ccccc3)cc21` (stereo not given), the Potency is 19.3 µM (active). For the compound `CC(C)C[C@H](NC(=O)[C@@H](NC(=O)c1cccc(-c2ccccc2)n1)[C@@H](C)O)B(O)O`, the Potency is 0.0385 µM (active). On the same count and under the same terms, in the case of `C1CCC(C(CC2CCCCN2)C2CCCCC2)CC1` (stereo not given) it was 27.3 µM (active).

In the case of `COc1cc2ncnc(Nc3ccc(F)c(Cl)c3)c2cc1OCCCN1CCOCC1`, the “activity change, negative = viability loss” value was -20.8%. Same read-out and setting: then `COc1c(C)c2c(c(O)c1C/C=C(\C)CCC(=O)O)C(=O)OC2`, with -28.5%.

For `CN(C)c1ccc(-c2nc3ncc(Cl)c(N4CCN(CC(=O)Nc5nccs5)CC4)c3[nH]2)cc1`, the “activity change, negative = viability loss” value is -9.1% [at 19.5 µM].

Turning to `CC(C)[C@@H](CS(=O)(=O)C(C)C)N1C(=O)[C@@](C)(CC(=O)O)C[C@H](c2cccc(Cl)c2)[C@H]1c1ccc(Cl)cc1`, the “activity change, negative = viability loss” value is 12.1%.

Consider `CS(=O)(=O)c1ccc(-c2cnc(N)c(C(=O)Nc3ccccc3)n2)cc1`, for which the “activity change, negative = viability loss” value was 2.68%. Same read-out and setting: then `O=C1NC(=O)C(c2cnc3ccccn23)=C1c1cn2c3c(cccc13)CN(C(=O)N1CCOCC1)CC2`, with -3.12%; and `CC[C@H](Nc1ncnc2nc[nH]c12)c1nc2cccc(F)c2c(=O)n1-c1ccccc1`, with -5.07% [at 10.7 µM]; and `CCOC(=O)C1=C(C)NC2=C(C(=O)CC(C)(C)C2)C1c1ccc(-c2ccccc2)cc1` (stereo not given), with 8.62%.

For `Cc1ccc(C(=O)N(CCCN)C(c2nc3cc(Cl)ccc3c(=O)n2Cc2ccccc2)C(C)C)cc1` (stereo not given), the Potency was 9.68 µM (active). The same measure, in the same setting: in the case of `COCCOc1nc(-c2ccc(Cl)c(Cl)c2)n(-c2ccc(NC(=O)CCl)cc2)n1` it was 6.11 µM (active).
